From article PMC5540273 (PLoS ONE, 2017)

How the values were obtained:
Conditions in all cases: concentration: 1 μM, replicates: in singlicate; n = 1
ERK1 = tested on: T1, ERK1
T1 construct: gene MAPK3

ERK2 = tested on: T2, ERK2
T2 construct: gene MAPK1

ERK3 = tested on: T3, ERK3
T3 construct: gene MAPK6

ERK4 = tested on: T4, ERK4
T4 construct: gene MAPK4

ERK5 = tested on: T5, ERK5
T5 construct: gene MAPK7

ERK8 = tested on: T6, ERK8
T6 construct: gene MAPK15

ERN1 = tested on: ERN1
FAK = tested on: T7, FAK
T7 construct: gene PTK2

FER = tested on: FER
FES = tested on: FES
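Note: KINOMEscan kinase panel screen.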

Structure (SMILES)	%Inh (ERK1) [%]	%Inh (ERK2) [%]	%Inh (ERK3) [%]	%Inh (ERK4) [%]	%Inh (ERK5) [%]	%Inh (ERK8) [%]	%Inh (ERN1) [%]	%Inh (FAK) [%]	%Inh (FER) [%]	%Inh (FES) [%]
NCCC(NC(=O)c1cc(Br)c(-c2ccnc3[nH]ccc23)s1)c1ccccc1.O=C(O)C(F)(F)F.O=C(O)C(F)(F)F (stereo not drawn) [GSK1307810]	4	0	7	0	0	33	22	9	3	0
O=C1NC(=O)C(c2ccccc2Cl)=C1Nc1cccc(Cl)c1 [SB-342409]	10	0	68	17	0	61	26	10	0	0
Fc1cc(Cl)ccc1Nc1ccnc2cc(-c3ccc(CN4CCSCC4)o3)ccc12 [GW560106]	17	0	0	0	0	0	6	0	37	0
COC(=O)Nc1nc2ccc(Oc3ccc(CC(=O)Nc4cc(C(F)(F)F)ccc4F)cc3)cc2[nH]1 [GW680903]	0	0	0	7	0	0	0	0	0	0
N#Cc1cnc2cc(-c3cnc(CNCCN4CCOCC4)s3)ccc2c1Nc1ccc(Oc2ccccc2)cc1 [GW664114]	0	0	0	48	0	0	21	0	82	94.9
Cc1ccc(O)cc1Nc1ccnc2cc(-c3ccc(CN4CCCCC4)o3)ccc12 [GW557777]	0	0	0	8	20	0	23	0	11	7
Cl.N#CCc1ccc(Nc2nccc(Nc3ccc(Oc4ccccc4)cc3)n2)cc1 [GW639905]	0	0	0	0	0	35	10	0	0	0
O=C(O)C(F)(F)F.O=c1[nH]ccc2nc(N[C@@H]3CCNC3)nc(Nc3ccc4c(c3)S(=O)(=O)CC4)c12 [GSK2181306]	55	61	78	28	17	5	39	84	75	16
CC(C)NCC(Cc1ccccc1)NC(=O)c1cc(Br)c(-c2ccnc3[nH]ccc23)s1.Cl.Cl (stereo not drawn) [GSK1383281]	11	0	0	0	0	2	0	20	0	0
Nc1ncc(-c2ccc3nccc(-c4ccncc4)c3c2)cc1S(=O)(=O)N1CCCCC1 [GSK1693850]	0	0	0	13	11	38	1	0	32	0
CN(c1ccc(NC(=O)Nc2cccc(Cl)c2)cc1)c1ccnc(N)n1.Cl [GW830707]	0	12	0	0	0	6	32	15	9	19
CN(C)c1ncnc2nc[nH]c12 [SKF-31736]	0	0	0	0	0	14	48	0	0	0
CN(c1ccc2c(c1)nc(NCc1ccccc1)n2C)c1ccnc(Nc2ccc(CS(C)(=O)=O)cc2)n1.Cl [GW811603]	0	3	0	0	1	6	1	23	4	0
CSc1ccc(NC2=C(c3ccc(Cl)cc3)C(=O)NC2=O)cc1 [SB-317658]	9	29	11	0	0	13	47	7	0	29
COC(=O)Nc1nc2cc(Oc3ccc(NC(=O)Nc4cccc(SC)c4)cc3)ccc2[nH]1.Cl [GW697999]	0	0	0	8	0	55	0	0	13	0
Cc1cc(-c2ccnc(Nc3cccc(C#N)c3)n2)cc(C)c1O [GSK1440913]	0	0	75	1	0	99.1	0	0	7	28
Cc1ccc(Nc2ccnc(Nc3ccc(C)c(F)c3)n2)cc1O.Cl [GW582868]	0	0	0	0	26	43	0	0	1	0

Structure (SMILES)	%Inh (ERK1) [%]	%Inh (ERK2) [%]	%Inh (ERK3) [%]	%Inh (ERK4) [%]	%Inh (ERK5) [%]	%Inh (ERK8) [%]	%Inh (ERN1) [%]	%Inh (FAK) [%]	%Inh (FER) [%]	%Inh (FES) [%]
Cn1cc(-c2ccc3c(c2)CCN3C(=O)Cc2cc(F)cc(C(F)(F)F)c2)c2c(N)ncnc21 [GSK2635225]	15	0	0	24	0	8	6	11	34	0
CN(C)CCNS(=O)(=O)c1ccc(-c2ccnc3[nH]ccc23)cc1 [GSK977620]	2	1	3	10	0	0	8	0	41	0
Cc1ccc(O)cc1Nc1ccnc2ccc(C(C)(C)C)cc12 [GW856805]	2	0	9	6	9	13	27	34	21	12
Cc1ccc(NC(=O)c2ccc(Cl)c(Cl)c2)cc1-c1ccc(C(=O)Nc2ccncc2)cc1 [GSK1398460]	5	2	0	13	0	0	0	0	34	0
CCNc1nccc(-c2c(-c3ccc(F)cc3)ncn2C2CCN(C)CC2)n1	0	0	0	0	0	4	100	0	0	0
N#CC1(c2cccc(C(=O)Nc3cccc(Oc4ccc5nc(NC(=O)C6CC6)sc5n4)c3)c2)CC1	0	0	0	0	0	29	0	17	22	0
Cl.O=C(Nc1ccc(Oc2ccc3[nH]c(NC(=O)c4ccco4)nc3c2)cc1)Nc1cc(C(F)(F)F)ccc1F [GW683134]	0	0	0	14	0	82	0	0	0	0
COc1cc(Nc2ccnc3cc(-c4ccncc4)ccc23)cc(OC)c1OC.Cl [GW494610]	0	0	5	0	0	22	10	0	26	0
COc1cccc(CC(=O)N2CCc3cc(-c4cn(C)c5ncnc(N)c45)ccc32)c1 [GSK2608899]	6	13	0	12	0	17	19	8	17	0
COc1cccc(-c2nc(-c3ccccc3)[nH]c2-c2ccncc2)c1 [SB-610250]	0	0	4	21	14	0	20	0	0	0
Cc1ccccc1CC(=O)N1CCc2cc(-c3cn(C)c4ncnc(N)c34)ccc21 [GSK2603346]	0	0	0	0	0	30	1	0	17	0
CN(c1ccc(F)c(NC(=O)c2cccc(OC(C)(C)C#N)c2Cl)c1)c1ccc2nc(NC(=O)C3CC3)sc2n1	1	1	0	0	4	0	0	1	0	0
Cc1cc(-c2c(-c3ccc(F)cc3)ncn2CCCN2CCOCC2)nc(N)n1 [SB-222517]	4	21	0	0	0	6	0	0	16	35
Cc1ccc(NC(=O)c2ccnc(N3CCCCC3)c2)cc1-c1ccc(C(=O)NCC2CC2)cc1 [GW775610]	37	9	0	21	6	0	70	0	4	4
Cl.Cl.NC(CNC(=O)c1cc(Br)c(-c2ccnc3[nH]ccc23)s1)c1ccccc1 (stereo not drawn) [GSK1322949]	4	0	4	27	0	24	13	83	10	0
CCNC(=O)/C=C/c1n[nH]c2cc(Sc3ccccc3C(=O)NC)ccc12	8	43	13	15	3	28	15	0	4	24
